Source: PubChem (National Center for Advancing Translational Sciences (NCATS))
Hits are enriched below; roughly 8% of the tested compounds scored in any of these assays.
ELG1 repair inh: ELG1-dependent DNA repair inhibition | HEK293T ELG1-luciferase reporter, luminescence, 16 h; DNA damage induced by 5-fluorouridine | Potency, µM (highest dose often 46.1 µM), for the others: at the highest dose activity change, negative = inhibition, actives largely listed as inhibitors | hit rate 2.3% among 330,000 | AID 504467; note: potency is the fitted concentration of half-maximal effect; nearly all actives have a fitted effect of over 55% in size
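HEK293T cells expressing luciferase-tagged ELG1 (2,000/well) received 5-Fluorouridine plus compound or DMSO for 16 hr at 37 °C. Luciferase was read by ONE-Glo luminescence after 30 min at room temperature.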
RORgamma inh: ROR gamma (mouse) transcription inhibition; P51450; Drosophila S2 Gal4-RORgamma UAS-luciferase reporter, 20 h; Potency, µM (titrated, usually from 53.6 µM), without a hit: top-dose activity change, negative = inhibition, usual class: inhibitors; hit rate 5.4% among 310,000; AID 2551; note: potency is the fitted concentration of half-maximal effect; nearly all actives have a fitted effect of over 60% in size
Target sequence (P51450 whole entry, looked up, the tested form may be a part): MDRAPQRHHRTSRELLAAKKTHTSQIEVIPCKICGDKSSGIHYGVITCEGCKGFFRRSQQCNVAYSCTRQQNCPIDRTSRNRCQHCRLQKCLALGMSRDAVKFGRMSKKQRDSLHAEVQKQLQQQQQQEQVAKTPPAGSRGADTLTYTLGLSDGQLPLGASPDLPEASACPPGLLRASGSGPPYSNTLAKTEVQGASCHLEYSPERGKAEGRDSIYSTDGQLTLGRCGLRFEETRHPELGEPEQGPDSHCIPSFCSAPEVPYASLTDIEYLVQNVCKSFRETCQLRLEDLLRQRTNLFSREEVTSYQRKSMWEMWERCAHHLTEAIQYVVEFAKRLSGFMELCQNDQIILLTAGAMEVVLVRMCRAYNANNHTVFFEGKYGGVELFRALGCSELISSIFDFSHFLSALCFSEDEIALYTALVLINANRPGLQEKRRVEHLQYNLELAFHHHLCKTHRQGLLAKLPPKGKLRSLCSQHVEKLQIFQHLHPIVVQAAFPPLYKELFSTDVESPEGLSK
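Using a luciferase readout, inhibitors were identified by reduced reporter activity in Drosophila cells coexpressing a copper-inducible Gal4–ROR gamma fusion and UAS-driven Photinus luciferase, incubated 20 hr after 700 uM copper sulfate.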
TSHR antagonist: human thyrotropin receptor antagonism; TSHR-expressing cells, TSH-stimulated cAMP HTRF, 2 h; active compounds read low; activity change, negative = inhibition, % at 11.5 µM; hit rate 0.2% among 330,000; AID 504810;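 active = activity change below a set negative limit, meaning inhibition stronger than a set level, cut at about -70% in these data; inconclusive = activity change between two set negative limits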
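Inhibition of cAMP made by TSHR-expressing cells under TSH stimulation (4nM final, EC80; 2 h, 37 deg C) is quantified with a one-step lysis HTRF kit, anti-cAMP cryptate versus cAMP-d2.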
FBPA coupling cs: counter-screen for Giardia aldolase inhibitors: coupling enzyme system; coupling enzyme system counterscreen, AmpLite Red fluorescence; AID 2472; hit rate 0.67% among 290,000; activity change, negative = inhibition, % at 58.2 µM, hits read low; in the data active = activity change below about -30%
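Fluorescence at 525 nm excitation and 598 nm emission measured inhibition of the coupled detection system without aldolase. Compounds (at 57.5 uM final) were preincubated 10 min at room temperature with coupling enzyme reagent before a 20 min substrate/AmpLite Red step.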
Gal4-VP16 FLuc: inhibits Gal4-VP16 luciferase reporter, ROR gamma counter-screen; Drosophila S2 Gal4-VP16 UAS-luciferase, luminescence, 20 h; Potency, µM (highest dose often 53.6 µM), without a hit: at the highest dose activity, negative = inhibition, actives largely listed as inhibitors; hit rate 3.5% among 310,000;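 note: Gal4-VP16 expression switched on by copper sulfate through the metallothionein promoter; potency is the fitted concentration of half-maximal effect; nearly all actives have a fitted effect of over 50% in size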
Numbers without * were called inactive; ? = inconclusive; nt = not tested or not shown; ! = not active in a repeat; [ ] = another dose, or the depositor's remark. Unless noted, calls come from the whole dose curve; as a rule, active = well fitted curve in the direction sought with a large enough effect; inconclusive = small, poorly fitted or top-dose-only effect, or another doubt; inactive = no such curve, though single readings can be large; an effect the other way counts as inactive or inconclusive. % is set by controls: 0 for no effect and ±100 for the full control effect.

SMILES	ELG1 repair inh	RORgamma inh	TSHR antagonist	FBPA coupling cs	Gal4-VP16 FLuc
O=C(CN1CCOCC1)NNc1nc(-c2ccccc2)c2cc(Br)ccc2n1	-15.3%	8.91µM*	4.0	0.0	-11.7%[10 µM]
CC(=O)Nc1ccc(NC(=O)CCN2C(=O)c3ccccc3C2=O)cc1	0.8%	-11.9%[1.91 µM]	14.6	0.6	-19.6%
CCn1c(NC(=O)/C=C/c2ccc(F)cc2)nc2ccccc21	?	1.26µM*	2.3	-2.1	?
Nc1nonc1-n1nnc(C(=O)N/N=C/c2ccoc2)c1CSc1ccc(Cl)cc1	-18.3%	7.08µM*	-16.4	nt	12.6µM*
Cc1sc(NC(=O)c2ccccc2)c(C(c2ccc(Cl)cc2)N2CCN(CCO)CC2)c1C (stereo unspecified)	-14.1%	?	5.7	5.6	22.4µM*
CNc1ncncc1-c1c(C)noc1C	nt	11.1%	nt	4.1	-2.8%
COc1ccc(N=C2S/C(=C\c3ccc(OCC(=O)O)cc3)C(=O)N2CCc2c[nH]c3ccccc23)cc1	?	1.7%	18.2	2.9	6.0%[10 µM]
COc1cccc(Cn2c(=O)c(-c3cccs3)nc3cnc(Nc4cccc(OC)c4)nc32)c1	nt	4.7%	nt	-0.8	-0.3%
Cc1[nH]n(-c2ccccc2)c(=O)c1C=Nc1ccc(S(N)(=O)=O)cc1	-0.3%	1.0%	-3.4	1.8	-2.8%
O=C1NC(Nc2nccs2)(C(F)(F)F)C(=O)N1CCc1ccccc1 (stereo unspecified)	-16.5%	12.6µM*	1.6	-0.2	?
CCOc1cc(/C=C\[N+](=O)[O-])ccc1OCC(=O)Nc1ccccc1C	?	1.12µM*	-4.2	1.7	1.78µM*
CCOC1(OCC)C(c2ccc(Cl)cc2)C(C#N)(C#N)C1(OCC)OCC (stereo unspecified)	19.7%	12.6µM*	7.5	-1.3	-63.5%
Cc1cc(C(=O)CSc2nc3ccc(Cl)cc3[nH]2)c(C)n1C	-8.7%	-21.9%	-5.7	-4.3	-9.3%
CSc1ccccc1NC(=O)COc1ccc(Cl)cc1Cl	?	?	-9.3	1.5	0.6%
O=C1c2cccnc2-c2ncccc21	18.8%	-9.6%	16.2	-0.6	1.8%
O=C(CSc1ccc2nnc(-c3cccc(F)c3)n2n1)NCC1CCCO1 (stereo unspecified)	17.0%	-19.4%	2.2	2.2	-6.1%
COc1cccc(OCc2cc(C(=O)N3CCN(C)C(c4ccccc4)C3)no2)c1 (stereo unspecified)	?	32.6%	-5.4	nt	14.1%
C/C(=N\Nc1nc(C(=O)O)cs1)c1ccccc1	?	0.631µM*	-4.2	5.2	5.01µM*
COc1ccc(Nc2nc(-c3cccc([N+](=O)[O-])c3)nc3ccccc23)cc1	8.2µM*	19.3%	-16.4	-2.7	?
O=c1c2ccccc2ncn1-c1ccc([N+](=O)[O-])cc1[N+](=O)[O-]	14.6µM*	-10.6%	-12.3	-3.1	?
Cc1onc(-c2ccccc2Cl)c1C(=O)NC1CCCCCC1	-7.2%	8.5%	-8.8	-1.1	-16.0%
CS(=O)(=O)c1ccc(Cl)c(NC(=O)CCN2C(=O)NC3(CCCC3)C2=O)c1	-0.2%	nt	-0.4	nt	nt
COc1ccc(OC)c(NS(=O)(=O)c2ccc(Br)s2)c1	?	16.5%	-14.7	-6.6	-5.7%
O=C1CC(N2CCN(S(=O)(=O)c3ccc([N+](=O)[O-])cc3)CC2)C(=O)N1c1ccccc1F (stereo unspecified)	8.6%	nt	2.7	nt	nt
COc1ccc2c(c1)-c1nc(/N=C/c3c(O)ccc4ccccc34)sc1CC2	17.4%	15.8µM*	4.8	-38.3*	?
SMILES	ELG1 repair inh	RORgamma inh	TSHR antagonist	FBPA coupling cs	Gal4-VP16 FLuc
C(=N\NC1=Nc2cccc3cccc1c23)/c1cccnc1	?	?	-5.0	-20.6	-6.0%
FC(F)(F)c1cnc(-c2cnc(-c3ccncc3)nc2)c(Cl)c1	?	-7.2%	0.2	2.2	-8.9%
O=C(c1ccc(S(=O)(=O)N2CCCC2)cc1)N1CCCCCC1	0.2%	16.5%	2.6	-0.5	0.0%
O=C(/C=C/c1ccco1)NC(=S)Nc1cc(C(F)(F)F)ccc1N1CCOCC1	10.3%	6.31µM*	-9.3	-2.3	?
COc1ccc(-c2oc3ncn(CCN4CCOCC4)c(=N)c3c2-c2ccc(OC)cc2)cc1	20.6µM*	-31.1%	-4.4	-0.1	-17.8%
COc1ccc(C(=O)NN(C)c2nc(C(F)(F)F)nc3ccccc23)cc1	?	3.16µM*	-1.8	-7.9	?
CC(C)N(Cc1ccccc1)C(=O)CN1C(=O)NC2(CCCC2)C1=O	0.0%	nt	-4.0	nt	nt
Clc1ccc(/C=N/NC2=Nc3cccc4cccc2c34)cc1	?	2µM*	-0.9	-3.6	14.1µM*
O=C(O)c1c(Cl)cccc1Cl	14.5%	-0.2%	32.5	nt	-8.7%
CC1=C(C)/C(=N/OC(=O)c2cccc([N+](=O)[O-])c2)C=CC1=O	?	3.55µM*	20.2	-8.5	3.55µM*
O=C(CCNC(=O)c1ccco1)Nc1nc2ccccc2s1	?	nt	-6.4	nt	nt
COc1ccc(-c2csc(Nc3cc(C)ccn3)n2)cc1C	?	?	13.8	2.3	-25.6%
CCOc1ccc(N=C/C=C/c2ccccc2)c(O)c1	?	-12.1%	2.7	-32.1*	2.6%
COc1ccc([C@H]2CC(=O)C=C(c3cccc4c3Oc3ccccc3S4)C2)cc1	?	nt	-8.3	nt	nt
COCCCn1c(SCC(=O)NC2CCCCC2)nc2ccccc2c1=O	0.3%	-2.4%	-2.2	0.5	4.7%
COC(=O)CCC(=O)OC1(C)C(=O)C=C2C=C(C3CC3)N(C(CO)CO)C=C2C1=O (stereo unspecified)	17.6%	-24.9%	-1.2	-38.6*!	4.2%
Fc1ccc(-c2ccnc(=S)[nH]2)cc1	?	3.55µM*	5.9	-0.2	2.82µM*
COc1ccc(CCNc2cc(C)[nH]c(=O)c2)cc1OC	-0.1%	7.9%	-5.3	-1.7	-3.7%
Cc1ccc(Sc2ccc(C(=O)N(C)C)cc2[N+](=O)[O-])cc1	?	?	-9.0	0.5	-10.9%[10 µM]
CCN(CC)c1ccc(/C=N/NC(=O)c2ccoc2C)c(O)c1	?	0.501µM*	-8.7	-2.8	3.55µM*
C/C(CC(=O)Nc1ccc(N(C)C)cc1)=N\NC(=O)c1ccc(Cl)cc1Cl	18.1%	11.2µM*	-13.5	1.8	-10.9%
Cc1ccc(-n2c(O)c(/C=N/NC(=O)C3COc4ccccc4O3)c3ccccc3c2=O)cc1 (stereo unspecified)	-17.0%	3.98µM*	-10.0	5.1	3.16µM*
CC(C)Oc1cccc(-c2cc(C(=O)N3CCN(c4ncccn4)CC3)c3ccccc3n2)c1	14.6µM*	-9.5%	17.0	-2.6	11.2µM*
